From PubChem BioAssay AID488866 (Broad Institute, 2010)
Entries with a potency or affinity are not part of this list. Active and inactive are the calls of the source.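 Rule for the calls: active = compounds that lower nitrite signal with fitted half-max concentration up to ten times top dose; inconclusive = flat curves showing 30 to 70% inhibition, or poor fits; inactive = the rest.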

Assay: suppression of NO production in INS-1E cells – cell-based, Griess absorbance, dry powder, dose response (AID 488866)
Settings: INS-1E cytokine-induced nitrite, 48 h; series mostly up to 19.5 µM

outcome, inactive:
C[C@@H]1CN([C@@H](C)CO)C(=O)c2cccc(NC(=O)Nc3ccc(F)cc3)c2O[C@H]1CN(C)S(=O)(=O)c1ccc(Cl)cc1, COc1ccc(S(=O)(=O)N(C)C[C@@H]2Oc3c(NC(=O)Nc4cccc5c4CCCC5)cccc3C(=O)N([C@@H](C)CO)C[C@H]2C)cc1, COc1ccc(S(=O)(=O)N(C)C[C@@H]2Oc3c(NC(=O)Nc4cccc(-c5ncccn5)c4)cccc3C(=O)N([C@@H](C)CO)C[C@H]2C)cc1, COc1ccc(S(=O)(=O)N(C)C[C@@H]2Oc3c(NC(=O)Nc4cccc5ccccc45)cccc3C(=O)N([C@@H](C)CO)C[C@H]2C)cc1F, C[C@@H]1CN([C@@H](C)CO)C(=O)c2cccc(NC(=O)Nc3cccc4ccccc34)c2O[C@H]1CN(C)S(=O)(=O)c1ccc2c(c1)OCCO2, C[C@@H]1CN([C@@H](C)CO)C(=O)c2cccc(NC(=O)Nc3cccc4ccccc34)c2O[C@H]1CN(C)S(=O)(=O)c1ccc2c(c1)CCC(=O)N2, COc1cccc(S(=O)(=O)N(C)C[C@@H]2Oc3c(NC(=O)Nc4cccc5ccccc45)cccc3C(=O)N([C@@H](C)CO)C[C@H]2C)c1, Cc1ccc(S(=O)(=O)N(C)C[C@@H]2Oc3c(NC(=O)Nc4ccc(F)cc4)cccc3C(=O)N([C@@H](C)CO)C[C@H]2C)cc1, COc1ccc(S(=O)(=O)N(C)C[C@@H]2Oc3c(NC(=O)Nc4cccc5c4ccn5C)cccc3C(=O)N([C@@H](C)CO)C[C@H]2C)cc1, COc1ccc(S(=O)(=O)N(C)C[C@@H]2Oc3c(NC(=O)Nc4cc(F)ccc4F)cccc3C(=O)N([C@@H](C)CO)C[C@H]2C)cc1, Cc1ccc(S(=O)(=O)N(C)C[C@@H]2Oc3c(NC(=O)Nc4ccc(F)cc4)cccc3C(=O)N([C@H](C)CO)C[C@H]2C)cc1, COc1ccccc1S(=O)(=O)N(C)C[C@@H]1Oc2c(NC(=O)Nc3cccc4ccccc34)cccc2C(=O)N([C@@H](C)CO)C[C@H]1C, C[C@@H]1CN([C@@H](C)CO)C(=O)c2cccc(NC(=O)Nc3cccc4ccccc34)c2O[C@H]1CN(C)S(=O)(=O)Cc1ccc(F)cc1, COc1ccc(S(=O)(=O)N(C)C[C@@H]2Oc3c(NC(=O)Nc4ccc5c(c4)OCCO5)cccc3C(=O)N([C@@H](C)CO)C[C@H]2C)cc1, C[C@@H]1CN([C@@H](C)CO)C(=O)c2cccc(NC(=O)Nc3cccc4ccccc34)c2O[C@H]1CN(C)S(=O)(=O)c1ccc(F)cc1, COc1ccc(S(=O)(=O)N(C)C[C@@H]2Oc3ccc(NC(=O)Nc4cccc5ccccc45)cc3C(=O)N([C@@H](C)CO)C[C@H]2C)cc1, C[C@@H]1CN([C@@H](C)CO)C(=O)c2cccc(NC(=O)Nc3ccc(F)cc3)c2O[C@H]1CN(C)S(=O)(=O)c1ccc(F)cc1, COc1ccc(S(=O)(=O)N(C)C[C@@H]2Oc3c(NC(=O)Nc4cccc5c4NSN5)cccc3C(=O)N([C@@H](C)CO)C[C@H]2C)cc1, COc1ccc(S(=O)(=O)N(C)C[C@@H]2Oc3c(NC(=O)Nc4cc(F)cc5c4OCOC5)cccc3C(=O)N([C@@H](C)CO)C[C@H]2C)cc1, COc1ccc(S(=O)(=O)N(C)C[C@@H]2Oc3c(NC(=O)c4cccc5ccccc45)cccc3C(=O)N([C@@H](C)CO)C[C@H]2C)cc1, COc1ccc(S(=O)(=O)N(C)C[C@@H]2Oc3c(NC(=O)Nc4cccc5ccccc45)cccc3C(=O)N([C@@H](C)CO)C[C@H]2C)cc1, COc1ccc(S(=O)(=O)N(C)C[C@@H]2Oc3c(NC(=O)Nc4ccc5occc5c4)cccc3C(=O)N([C@@H](C)CO)C[C@H]2C)cc1, C[C@@H]1CN([C@@H](C)CO)C(=O)c2cccc(NC(=O)Nc3cccc4ccccc34)c2O[C@H]1CN(C)S(=O)(=O)c1ccc(Oc2ccccc2)cc1, Cc1ccc(S(=O)(=O)N(C)C[C@@H]2Oc3c(NC(=O)Nc4cccc5ccccc45)cccc3C(=O)N([C@@H](C)CO)C[C@H]2C)cc1, C[C@@H]1CN([C@@H](C)CO)C(=O)c2cccc(NC(=O)Nc3cccc4ccccc34)c2O[C@H]1CN(C)S(=O)(=O)c1ccccc1F, COc1ccc(S(=O)(=O)N(C)C[C@@H]2Oc3c(NC(=O)Nc4cccc5c4CC(C)(C)O5)cccc3C(=O)N([C@@H](C)CO)C[C@H]2C)cc1
